{"source": "PubChem BioAssay (NCI)", "note": "Compounds without any hit were thinned out: in the full panel of roughly 83,000, 20% have a hit.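 Activity criterion: percent growth below 10, measured after cells in 96-well plates were exposed to a single compound concentration for 48 hours.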 The source made the active and inactive calls."}
{"test_system": "A549/ATCC NSCLC", "test": "NCI-60 one-dose screen, 48 h (100 = growth as untreated, 0 = no growth, -100 = all killed)", "settings": "10 µM unless noted"}
{"smiles": "COc1cc(C=O)ccc1OC(=O)c1cc(-c2ccc(C)cc2)n(-c2ccc(S(C)(=O)=O)cc2)n1", "growth": "103% (inactive)"}
{"smiles": "N#CC1=C(c2cccs2)Nc2c(c(-c3ccccc3)nn2-c2ccccc2)C12C(=O)Nc1ccccc12", "note": "(stereo unspecified)", "growth": "5.42% (active)"}
{"smiles": "COc1ccc(/C=C/c2nc3ccccc3c(=O)n2CC(=O)Nc2ccccc2)cc1", "growth": "27.5% (inactive)"}
{"smiles": "COc1ccc2c(c1)C(=O)N(C)C2C1c2c(cc3c(c2OC)OCO3)CCN1C", "note": "(stereo unspecified)", "growth": "57.9% (inactive)"}
{"smiles": "Cc1ccc(C(C(=O)NC2CCCCC2)N(Cc2ccccc2Cl)C(=O)c2ccc(CN3CCOCC3)o2)o1", "note": "(stereo unspecified)", "growth": "98.5% (inactive)"}
{"smiles": "O=C(NNC(=S)NCCc1ccccc1)c1ccc(OCc2nc3ccc(Cl)cc3[nH]2)cc1", "growth": "73.8% (inactive)"}
{"smiles": "COc1ccc2c(c1)N=c1c-2cc2c(O)[nH]c(=S)n2c1=O", "growth": "65.8% (inactive)"}
{"smiles": "Cc1ccc(C2CC(c3ccc(NC(=O)Nc4ccccc4)cc3)=NN2c2ccc(S(C)(=O)=O)cc2)cc1", "note": "(stereo unspecified)", "growth": "4.89% (active)"}
{"smiles": "COc1ccc(C(=O)NNC(=O)CSc2nc3sc4c(c3c(=O)n2-c2ccc(Cl)cc2)CCCC4)cc1", "growth": "86.7% (inactive)"}
{"smiles": "N#Cc1c(-c2ccc(F)cc2)nc(SCc2ccc(F)cc2)nc1N1CCNCC1", "growth": "-74.8% (active)"}
{"smiles": "Cc1ccc(C2CC(c3ccc(NC(=O)Nc4ccccc4)cc3)=NN2c2ccc(S(N)(=O)=O)cc2)cc1", "note": "(stereo unspecified)", "growth": "-61.4% (active)"}
{"smiles": "O=c1[nH]c2ccccc2cc1CSc1ccccc1Nc1nccc(-c2ccc3c(c2)OCO3)n1", "growth": "82.4% (inactive)"}
{"smiles": "COc1ccc2c(c1)C(Sc1ccc(F)cc1)c1c(nc(N)c(C#N)c1N)O2", "note": "(stereo unspecified)", "growth": "96.2% (inactive)"}
{"smiles": "O=C1c2cccc3c(N4CCN(Cc5ccccc5)CC4)ccc(c23)C(=O)N1c1cccc(-c2nn(-c3ccccc3)cc2-c2nc3ccccc3s2)c1", "growth": "113% (inactive)"}
{"smiles": "CCc1ccccc1NC(=O)N/C(N)=N/c1nc2ccccc2s1", "growth": "9.65% (active)"}
{"smiles": "O=C(N/N=C/c1ccoc1)c1[nH]c2ccc(Br)cc2c1-c1ccccc1", "growth": "-60.4% (active)"}
{"smiles": "COC(=O)c1c(C(=O)OC)c2ccc3c4ccccc4ccc3n2c1C(=O)C(C)Br", "note": "(stereo unspecified)", "growth": "50.5% (inactive)"}
{"smiles": "COc1cc(CNC(=O)C[C@H](C)CCC=C(C)C)ccc1OCc1cn(-c2ccc(Cl)cc2Cl)nn1", "growth": "59.4% (inactive)"}
{"smiles": "O=CNc1cccc(-n2cnc3cc(-c4ccc(O)cc4)ccc32)c1", "growth": "42.9% (inactive)"}
{"smiles": "O=C(N/N=C/c1occc1Br)c1[nH]c2ccc(Br)cc2c1-c1ccccc1", "growth": "-41.7% (active)"}
{"smiles": "Cc1[nH]nc2ccc3nc(-c4cnn(CCO)c4)c4c(c3c12)CCCC4", "growth": "49.3% (inactive)"}
{"smiles": "Cc1cc(N=C(N)c2ccccc2)ccc1OCCCCCCCCn1ccnc1", "growth": "15% (inactive)"}
{"smiles": "Cc1ccc(C(=O)Nc2cc(-n3ccnc3)cc(C(F)(F)F)c2)cc1-n1cc(-c2cnc3cccnn23)nn1", "growth": "101% (inactive)"}
{"smiles": "Cc1cc(Cl)ccc1NC(=O)Nc1ccc(-c2ccc3c(c2)NC(=O)/C3=C\\c2ccc[nH]2)cc1", "growth": "105% (inactive)"}
{"smiles": "COc1ccc(NC(=O)NN2C(=O)c3ccccc3N(C)C2c2ccc(OC)cc2)cc1", "note": "(stereo unspecified)", "growth": "108% (inactive)"}
{"smiles": "COc1ccc(-c2nc3ccc(-c4nnc(SCC(=O)Nc5ccc(/C(C)=N\\O)cc5)o4)cc3[nH]2)cc1", "growth": "74.2% (inactive)"}
{"smiles": "Cc1ccc2c(c1)nc(-c1ccccc1)n2CC(=O)N=Nc1c(O)[nH]c2ccc(Cl)cc12", "growth": "-18.7% (active)"}
{"smiles": "COc1ccc2c(c1)c(-c1cc(N)n3nc(-c4c[nH]c5ccccc45)cc3n1)cn2C", "growth": "-88.1% (active)"}
{"smiles": "COc1cccc(C(N)=Nc2ccc(OCCCCCCCCn3cncn3)cc2)c1", "growth": "24.6% (inactive)"}
{"smiles": "COc1ccccc1/C=C/c1cccc(NC(=S)NCCCCN(C)C)c1", "growth": "-51.7% (active)"}
{"smiles": "Cc1cccc(C)c1Nc1nnc(-c2c[nH]c3ccccc23)o1", "growth": "98.1% (inactive)"}
{"smiles": "CCOc1ccccc1NC(=O)N/C(N)=N/c1nc2ccccc2s1", "growth": "13.6% (inactive)"}
{"smiles": "N#Cc1ccc(C(=O)NNC(=O)CSc2nc3sc4c(c3c(=O)n2-c2ccc(Cl)cc2)CCCC4)cc1", "growth": "61.9% (inactive)"}
{"smiles": "S=C(Nc1ccc(OCc2nc3ccc(Cl)cc3[nH]2)cc1)NC1CCCCC1", "growth": "15.6% (inactive)"}
{"smiles": "COC(=O)c1c(C(=O)OC)c2c3ccccc3c3ccccc3n2c1C(=O)C(C)(C)C", "growth": "101% (inactive)"}
{"smiles": "COc1cc(NC(=O)CSc2nnc(-c3ccc(-c4nc5ccc(Cl)cc5[nH]4)cc3)o2)cc(OC)c1OC", "growth": "70.5% (inactive)"}
{"smiles": "O=C1/C(=C/c2cnc(-c3ccccc3)s2)SC(=S)N1Cc1ccc2c(c1)OCO2", "growth": "101% (inactive)"}
{"smiles": "CC(=O)c1c2c(c3ccc4c5ccccc5ccc4n13)C(=O)c1ccccc1C2=O", "growth": "84.1% (inactive)"}
{"test_system": "786-0 renal", "test": "NCI-60 one-dose screen, 48 h (100 = growth as untreated, 0 = no growth, -100 = all killed)", "settings": "10 µM unless noted"}
{"smiles": "COc1cc(C=O)ccc1OC(=O)c1cc(-c2ccc(C)cc2)n(-c2ccc(S(C)(=O)=O)cc2)n1", "growth": "102% (inactive)"}
{"smiles": "N#CC1=C(c2cccs2)Nc2c(c(-c3ccccc3)nn2-c2ccccc2)C12C(=O)Nc1ccccc12", "note": "(stereo unspecified)", "growth": "1.25% (active)"}
{"smiles": "COc1ccc(/C=C/c2nc3ccccc3c(=O)n2CC(=O)Nc2ccccc2)cc1", "growth": "-42.6% (active)"}
{"smiles": "COc1ccc2c(c1)C(=O)N(C)C2C1c2c(cc3c(c2OC)OCO3)CCN1C", "note": "(stereo unspecified)", "growth": "65.9% (inactive)"}
{"smiles": "Cc1ccc(C(C(=O)NC2CCCCC2)N(Cc2ccccc2Cl)C(=O)c2ccc(CN3CCOCC3)o2)o1", "note": "(stereo unspecified)", "growth": "82.8% (inactive)"}
{"smiles": "O=C(NNC(=S)NCCc1ccccc1)c1ccc(OCc2nc3ccc(Cl)cc3[nH]2)cc1", "growth": "79.1% (inactive)"}
{"smiles": "COc1ccc2c(c1)N=c1c-2cc2c(O)[nH]c(=S)n2c1=O", "growth": "35.3% (inactive)"}
{"smiles": "Cc1ccc(C2CC(c3ccc(NC(=O)Nc4ccccc4)cc3)=NN2c2ccc(S(C)(=O)=O)cc2)cc1", "note": "(stereo unspecified)", "growth": "-31.6% (active)"}
{"smiles": "COc1ccc(C(=O)NNC(=O)CSc2nc3sc4c(c3c(=O)n2-c2ccc(Cl)cc2)CCCC4)cc1", "growth": "102% (inactive)"}
{"smiles": "N#Cc1c(-c2ccc(F)cc2)nc(SCc2ccc(F)cc2)nc1N1CCNCC1", "growth": "-79.1% (active)"}
{"smiles": "Cc1ccc(C2CC(c3ccc(NC(=O)Nc4ccccc4)cc3)=NN2c2ccc(S(N)(=O)=O)cc2)cc1", "note": "(stereo unspecified)", "growth": "-87.9% (active)"}
{"smiles": "O=c1[nH]c2ccccc2cc1CSc1ccccc1Nc1nccc(-c2ccc3c(c2)OCO3)n1", "growth": "64.7% (inactive)"}
{"smiles": "COc1ccc2c(c1)C(Sc1ccc(F)cc1)c1c(nc(N)c(C#N)c1N)O2", "note": "(stereo unspecified)", "growth": "80.7% (inactive)"}
{"smiles": "O=C1c2cccc3c(N4CCN(Cc5ccccc5)CC4)ccc(c23)C(=O)N1c1cccc(-c2nn(-c3ccccc3)cc2-c2nc3ccccc3s2)c1", "growth": "101% (inactive)"}
{"smiles": "CCc1ccccc1NC(=O)N/C(N)=N/c1nc2ccccc2s1", "growth": "-4.92% (active)"}
{"smiles": "O=C(N/N=C/c1ccoc1)c1[nH]c2ccc(Br)cc2c1-c1ccccc1", "growth": "-76.5% (active)"}
{"smiles": "COC(=O)c1c(C(=O)OC)c2ccc3c4ccccc4ccc3n2c1C(=O)C(C)Br", "note": "(stereo unspecified)", "growth": "41.9% (inactive)"}
{"smiles": "COc1cc(CNC(=O)C[C@H](C)CCC=C(C)C)ccc1OCc1cn(-c2ccc(Cl)cc2Cl)nn1", "growth": "38.9% (inactive)"}
{"smiles": "O=CNc1cccc(-n2cnc3cc(-c4ccc(O)cc4)ccc32)c1", "growth": "39.1% (inactive)"}
{"smiles": "O=C(N/N=C/c1occc1Br)c1[nH]c2ccc(Br)cc2c1-c1ccccc1", "growth": "-76.6% (active)"}
{"smiles": "Cc1[nH]nc2ccc3nc(-c4cnn(CCO)c4)c4c(c3c12)CCCC4", "growth": "38.7% (inactive)"}
{"smiles": "Cc1cc(N=C(N)c2ccccc2)ccc1OCCCCCCCCn1ccnc1", "growth": "4.01% (active)"}
{"smiles": "Cc1ccc(C(=O)Nc2cc(-n3ccnc3)cc(C(F)(F)F)c2)cc1-n1cc(-c2cnc3cccnn23)nn1", "growth": "103% (inactive)"}
{"smiles": "Cc1cc(Cl)ccc1NC(=O)Nc1ccc(-c2ccc3c(c2)NC(=O)/C3=C\\c2ccc[nH]2)cc1", "growth": "105% (inactive)"}
{"smiles": "COc1ccc(NC(=O)NN2C(=O)c3ccccc3N(C)C2c2ccc(OC)cc2)cc1", "note": "(stereo unspecified)", "growth": "65.8% (inactive)"}
{"smiles": "COc1ccc(-c2nc3ccc(-c4nnc(SCC(=O)Nc5ccc(/C(C)=N\\O)cc5)o4)cc3[nH]2)cc1", "growth": "-62.1% (active)"}
{"smiles": "Cc1ccc2c(c1)nc(-c1ccccc1)n2CC(=O)N=Nc1c(O)[nH]c2ccc(Cl)cc12", "growth": "-92% (active)"}
{"smiles": "COc1ccc2c(c1)c(-c1cc(N)n3nc(-c4c[nH]c5ccccc45)cc3n1)cn2C", "growth": "-84.5% (active)"}
{"smiles": "COc1cccc(C(N)=Nc2ccc(OCCCCCCCCn3cncn3)cc2)c1", "growth": "28.4% (inactive)"}
{"smiles": "COc1ccccc1/C=C/c1cccc(NC(=S)NCCCCN(C)C)c1", "growth": "-55.3% (active)"}
{"smiles": "Cc1cccc(C)c1Nc1nnc(-c2c[nH]c3ccccc23)o1", "growth": "105% (inactive)"}
{"smiles": "CCOc1ccccc1NC(=O)N/C(N)=N/c1nc2ccccc2s1", "growth": "12.9% (inactive)"}
{"smiles": "N#Cc1ccc(C(=O)NNC(=O)CSc2nc3sc4c(c3c(=O)n2-c2ccc(Cl)cc2)CCCC4)cc1", "growth": "75.5% (inactive)"}
{"smiles": "S=C(Nc1ccc(OCc2nc3ccc(Cl)cc3[nH]2)cc1)NC1CCCCC1", "growth": "-20.6% (active)"}
{"smiles": "COC(=O)c1c(C(=O)OC)c2c3ccccc3c3ccccc3n2c1C(=O)C(C)(C)C", "growth": "86.6% (inactive)"}
{"smiles": "COc1cc(NC(=O)CSc2nnc(-c3ccc(-c4nc5ccc(Cl)cc5[nH]4)cc3)o2)cc(OC)c1OC", "growth": "56.7% (inactive)"}
{"smiles": "O=C1/C(=C/c2cnc(-c3ccccc3)s2)SC(=S)N1Cc1ccc2c(c1)OCO2", "growth": "31.2% (inactive)"}
{"smiles": "CC(=O)c1c2c(c3ccc4c5ccccc5ccc4n13)C(=O)c1ccccc1C2=O", "growth": "78.5% (inactive)"}
